Measurements reported in paper PMC5540273 (PLoS ONE, 2017).

Experiments:
Details in all cases: concentration: 1 μM, replicates: in singlicate; n = 1
CDK8 = test system: CDK8
CDK9 = test system: CDK9
CDKL1 = test system: CDKL1
CDKL2 = test system: CDKL2
CDKL3 = test system: CDKL3
CDKL5 = test system: CDKL5
CHEK1 = test system: CHEK1
CHEK2 = test system: CHEK2
CIT = test system: CIT
CLK1 = test system: CLK1
CLK2 = test system: CLK2
CLK3 = test system: CLK3
CLK4 = test system: CLK4
CSF1R-autoinhibited = test system: CSF1R-autoinhibited
CSF1R = test system: CSF1R
CSK = test system: CSK
CSNK1A1L = test system: CSNK1A1L
CSNK1A1 = test system: CSNK1A1
CSNK1D = test system: CSNK1D
CSNK1E = test system: CSNK1E
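Note: KINOMEscan kinase panel screen.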

Compound	%Inh (CDK8) [%]	%Inh (CDK9) [%]	%Inh (CDKL1) [%]	%Inh (CDKL2) [%]	%Inh (CDKL3) [%]	%Inh (CDKL5) [%]	%Inh (CHEK1) [%]	%Inh (CHEK2) [%]	%Inh (CIT) [%]	%Inh (CLK1) [%]	%Inh (CLK2) [%]	%Inh (CLK3) [%]	%Inh (CLK4) [%]	%Inh (CSF1R-autoinhibited) [%]	%Inh (CSF1R) [%]	%Inh (CSK) [%]	%Inh (CSNK1A1L) [%]	%Inh (CSNK1A1) [%]	%Inh (CSNK1D) [%]	%Inh (CSNK1E) [%]
Cc1cc(-c2ccnc(Nc3cccc(C#N)c3)n2)cc(C)c1O [GSK1440913]	30	52	1	89	99.1	24	0	0	94	99	89	91.5	95.8	13	14	0	30	0	76	90.3
COc1cccc(-c2nc(-c3ccccc3)[nH]c2-c2ccncc2)c1 [SB-610250]	30	0	20	23	0	8	0	0	47	29	0	27	8	0	2	0	19	47	66	68
CCOc1nccc(-c2c(-c3ccc(F)cc3)ncn2C2CCNCC2)n1 [SB-249175]	25	1	1	0	17	7	0	16	10	0	0	11	100	31	28	0	45	97.4	95.3	99.4
COC(=O)Nc1nc2ccc(Oc3ccc(CC(=O)Nc4cc(C(F)(F)F)ccc4F)cc3)cc2[nH]1 [GW680903]	0	0	2	14	0	0	0	20	68	24	0	0	3	50	71	0	0	0	0	0
CC(=O)Nc1cn2nc(Oc3cccc(NC(=O)c4cccc(C(F)(F)F)c4)c3)ccc2n1	70	0	48	44	6	0	0	0	99.8	5	13	54	0	82	100	44	21	12	4	44
CC(C)c1nc(-c2ccc(F)c(NS(=O)(=O)c3c(F)cccc3F)c2)c(-c2ccnc(Nc3ccc(N4CCOCC4)nc3)n2)s1 [GSK1804250]	28	1	22	99.3	0	88	0	49	81	7	9	6	21	14	94.5	97.4	19	10	33	36
CNc1nccc(-c2ccc3c(N)n[nH]c3c2)n1 [GSK2206003]	32	11	18	17	0	0	0	51	86	97.1	84	48	95.5	11	6	0	6	0	20	28
NCCC(NC(=O)c1cc(Br)c(-c2ccnc3[nH]ccc23)s1)c1ccccc1.O=C(O)C(F)(F)F.O=C(O)C(F)(F)F (centres unmarked) [GSK1307810]	100	35	2	0	0	0	0	41	98.5	41	37	54	46	43	18	0	71	93.9	94.1	94.1
CCNC(=O)/C=C/c1n[nH]c2cc(Sc3ccccc3C(=O)NC)ccc12	20	13	17	26	17	15	0	0	0	17	0	14	3	36	99.8	3	0	21	0	18
N#CC1(c2cccc(C(=O)Nc3cccc(Oc4ccc5nc(NC(=O)C6CC6)sc5n4)c3)c2)CC1	35	0	14	95.8	79	0	0	0	94.2	8	4	0	17	87	100	25	0	0	14	0
CCn1c(-c2nonc2N)nc2c(-c3ccccc3)ncc(OCCCN)c21.O=C(O)C(F)(F)F.O=C(O)C(F)(F)F [GSK260205]	1	0	7	31	0	0	0	0	98.9	14	0	5	4	0	2	0	46	69	94.2	98.7
COc1cc(Nc2nccc(N3CCC(NC(=O)Nc4ccc5c(c4)OCO5)C3)n2)cc(OC)c1OC (centres unmarked) [GSK1379766]	46	0	0	41	0	0	0	4	0	25	0	2	0	0	41	0	0	0	0	20
O=C(O)C(F)(F)F.O=c1[nH]ccc2nc(N[C@@H]3CCNC3)nc(Nc3ccc4c(c3)S(=O)(=O)CC4)c12 [GSK2181306]	0	30	40	44	0	0	98.3	82	84	74	95	17	80	0	86	5	90	97.7	96.7	96.3
CCn1cnc2c(NCc3ccccc3)ncnc21 [SKF-96418]	40	20	13	10	12	0	0	0	16	0	10	0	14	0	0	0	0	18	20	16
Cl.O=C(Nc1ccc(Oc2ccc3[nH]c(NC(=O)c4ccco4)nc3c2)cc1)Nc1cc(C(F)(F)F)ccc1F [GW683134]	86	5	8	85	0	0	21	0	96.7	63	0	0	61	0	99.8	0	0	2	10	0
CN(C)CCNS(=O)(=O)c1ccc(-c2ccnc3[nH]ccc23)cc1 [GSK977620]	0	0	0	8	0	0	35	27	27	88	92.3	70	94.4	0	27	0	16	29	38	48
COC(=O)Nc1nc2cc(Oc3ccc(NC(=O)Nc4cccc(SC)c4)cc3)ccc2[nH]1.Cl [GW697999]	47	0	21	86	0	0	2	28	98	19	32	23	24	53	99.6	0	6	0	17	22
Cn1cc(-c2cnc(N)c3c(-c4ccc5c(c4)CCN5C(=O)Cc4ccccc4)csc23)cn1 [GSK2593074]	19	0	9	0	4	0	9	0	0	15	19	0	0	39	99.9	20	0	21	0	1
N#Cc1cnc2cc(-c3cnc(CNCCN4CCOCC4)s3)ccc2c1Nc1ccc(Oc2ccccc2)cc1 [GW664114]	10	0	0	61	0	29	0	82	22	40	0	0	95.2	17	19	96.7	7	0	0	39
COc1ccc(C)c(Nc2ccnc(Nc3ccc(-c4cnc[nH]4)cc3)n2)c1.Cl [GW784041]	35	0	44	0	0	1	0	0	0	18	0	7	13	0	67	9	2	21	16	27

Compound	%Inh (CDK8) [%]	%Inh (CDK9) [%]	%Inh (CDKL1) [%]	%Inh (CDKL2) [%]	%Inh (CDKL3) [%]	%Inh (CDKL5) [%]	%Inh (CHEK1) [%]	%Inh (CHEK2) [%]	%Inh (CIT) [%]	%Inh (CLK1) [%]	%Inh (CLK2) [%]	%Inh (CLK3) [%]	%Inh (CLK4) [%]	%Inh (CSF1R-autoinhibited) [%]	%Inh (CSF1R) [%]	%Inh (CSK) [%]	%Inh (CSNK1A1L) [%]	%Inh (CSNK1A1) [%]	%Inh (CSNK1D) [%]	%Inh (CSNK1E) [%]
O=C(Nc1n[nH]c2nc(-c3ccccc3)ccc12)C1CC1 [SB-708999]	36	0	2	88	10	0	0	0	7	86	0	1	0	36	0	0	15	0	13	0
O=C(Nc1n[nH]c2nc(-c3ccccc3O)ccc12)C1CC1 [SB-711880]	0	0	42	98.5	17	0	3	0	0	66	16	0	11	16	0	0	76	25	0	0
Cc1ccc(NC(=O)c2cccc(N3CCCCC3)c2)cc1-c1ccc(C(=O)NCC2CC2)cc1 [GSK1917008]	10	0	7	16	0	7	100	0	86	22	1	0	32	0	45	0	18	20	27	21
O=C(Nc1n[nH]c2nc(-c3cccc(O)c3)ccc12)C1CC1 [SB-711805]	0	0	30	80	0	9	0	25	21	20	20	16	0	0	0	100	6	0	11	34
Nc1ncnc2scc(-c3ccc(NC(=O)Cc4cc(F)ccc4F)cc3)c12.O=C(O)C(F)(F)F [SB-731254-M]	93.8	0	30	28	2	5	9	0	12	16	0	14	12	79	100	9	6	15	29	0
COc1cc(Nc2nccc(N3CCC(NS(=O)(=O)c4ccc(NC(C)=O)cc4)CC3)n2)cc(OC)c1OC [GSK1379825]	31	0	19	24	0	0	0	0	17	2	0	23	39	7	19	0	3	8	0	21
COc1cccc(NC(=O)NCCNc2ccnc(Nc3ccc(F)cc3)n2)c1 [GSK1379879]	27	0	0	15	0	0	0	0	6	17	0	0	20	20	11	0	0	0	0	0
CC(C)c1nc(-c2cccc(NS(=O)(=O)c3c(F)cccc3F)c2)c(-c2ccnc(Nc3ccc(N4CCOCC4)nc3)n2)s1.Cl [GSK1723980]	6	75	74	98.9	24	97.8	0	13	97.5	0	0	0	0	0	52	96.5	0	95.1	0	10
Cn1cc(-c2ccc3c(c2)CCN3C(=O)Cc2cc(F)cc(C(F)(F)F)c2)c2c(N)ncnc21 [GSK2635225]	91.8	7	11	24	0	0	8	0	28	11	19	100	18	45	95.3	0	1	3	22	100
Cc1ccc(O)cc1Nc1ccnc2cc(-c3ccc(CN4CCCCC4)o3)ccc12 [GW557777]	0	0	7	0	5	0	13	0	40	24	0	0	0	0	96.7	82	44	84	27	34
CN(C)CCOc1ccc(-c2cc(-c3ccc(Cl)c(O)c3)c(-c3ccncc3)[nH]2)cc1.Cl.Cl [SB-684387]	38	18	28	39	0	0	7	33	90.8	32	1	5	3	30	5	7	2	23	77	94.6
CN1CCN(Cc2ccc(NC(=O)Nc3ccc(N(C)c4ccnc(Nc5ccc(CS(C)(=O)=O)cc5)n4)cc3)cc2)CC1.Cl [GW827654]	60	50	71	99.8	99.6	0	0	78	23	42	0	31	0	94.7	100	47	0	30	15	30
Cc1cc(-c2c(-c3ccc(F)cc3)ncn2CCCN2CCOCC2)nc(N)n1 [SB-222517]	0	0	30	0	35	7	0	0	2	0	30	0	16	17	14	7	0	17	7	1
Fc1cc(Cl)ccc1Nc1ccnc2cc(-c3ccc(CN4CCSCC4)o3)ccc12 [GW560106]	53	0	100	8	0	0	0	79	29	8	0	0	22	52	92.3	13	0	0	6	27
CS(=O)(=O)c1cccc(CNc2nc(Nc3ccc4c(c3)CCC(=O)N4)ncc2C(F)(F)F)c1	0	8	23	37	10	0	0	0	37	46	22	0	24	0	20	1	0	0	0	0
Nc1cccc(-c2ccc3c(N)n[nH]c3c2)c1 [GSK2193613]	42	3	19	23	0	0	0	6	30	43	10	0	64	17	2	0	13	0	8	5
Cl.Cl.NCC(NC(=O)c1cc(-c2cccnc2)c(-c2ccnc3[nH]ccc23)s1)c1ccccc1 (centres unmarked) [GSK1323434]	43	1	66	23	0	0	0	55	100	71	51	12	60	30	44	0	77	91.5	96.7	99
O=C(O)C(F)(F)F.O=c1[nH]ccc2nc(N[C@@H]3CCNC3)nc(Nc3cc(Cl)cc(Cl)c3)c12 [GSK2188764]	0	34	37	24	0	0	100	85	67	82	95.9	34	82	0	69	18	56	94	79	91.3
Cc1ccc(NC(=O)c2ccnc(N3CCCCC3)c2)cc1-c1ccc(C(=O)NCC2CC2)cc1 [GW775610]	39	1	9	33	0	75	0	39	38	11	0	0	0	5	23	0	20	1	0	0
Cc1nn2c(=O)cc(N3CCO[C@H](C)C3)nc2n1Cc1cccc(Cl)c1Cl [GSK2373693]	0	2	1	11	0	0	26	0	21	55	31	4	59	0	6	56	0	16	69	25
